Measured values: PubChem BioAssay AID1159580 (chemical genetic matrix, 2015)
Screen size: about 5,500 compounds; about 2,000 (36%) were called active. Roughly 18% stayed inconclusive and do not appear here. No stated cut-off is given here; in the data, active means normalized growth mostly below about 0.91 (no sharp cut-off); inconclusive means no clear call, values can overlap the other calls; inactive means mostly above about 0.92. This is one part of the list.

Test: chemical genetic growth profiling, strain panel (AID 1159580);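 further: tested at 20 µM; growth read once vehicle control cultures reached saturation at 30 °C; 1 = growth at the plate median or of vehicle wells; lower values mean less growth of the strain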
Conditions: S. cerevisiae deletion strains, growth OD
[1] = locus YDL101C, strain DUN1, hits give low values
[2] = locus YHR030C, strain SLT2, hits give low values
[3] = locus YAL013W, strain DEP1, hits give low values
[4] = locus YDR150W, strain NUM1, hits give low values
[5] = locus YJR075W, strain HOC1, hits give low values
[6] = locus YPL241C, strain CIN2, hits give low values

Measured: normalized growth

C/C(=N/Nc1ccccc1)c1cc(Cl)cc(Cl)c1O
active: [2] 0.308 | locus YLR113W, strain HOG1, hits give low values 0.792 | locus YLR133W, strain CKI1, hits give low values 0.731 | locus YNL020C, strain ARK1, hits give low values 0.647 | locus YNL307C, strain MCK1 (second series), hits give low values 0.632 | locus YPL256C, strain CLN2, hits give low values 0.774
inactive: locus YAR019C, strain CDC15, hits give low values 0.964 | locus YBL105C, strain PKC1, hits give low values 0.977 | locus YBR135W, strain CKS1, hits give low values 0.954 | locus YBR136W, strain MEC1, hits give low values 0.954 | locus YBR160W, strain CDC28, hits give low values 0.958 | locus YDL017W, strain CDC7, hits give low values 0.964 | locus YDL028C, strain MPS1, hits give low values 0.967 | [1] 0.969 | locus YDL108W, strain KIN28, hits give low values 0.954 | locus YDL132W, strain cdc53, hits give low values 0.956 | locus YDL214C, strain PRR2, hits give low values 0.785 | locus YDR052C, strain DBF4, hits give low values 0.968 | locus YDR054C, strain cdc34, hits give low values 0.966 | locus YDR226W, strain ADK1, hits give low values 0.954 | locus YDR477W, strain SNF1, hits give low values 0.734 | locus YER123W, strain YCK3, hits give low values 0.734 | locus YER133W, strain GLC7, hits give low values 0.825 | locus YFL009W, strain cdc4, hits give low values 0.964 | locus YFL029C, strain CAK1, hits give low values 0.955 | locus YFR003C, strain YPI1, hits give low values 0.962 | locus YFR019W, strain FAB1, hits give low values 0.834 | locus YFR028C, strain CDC14, hits give low values 0.93 | locus YGR040W, strain KSS1, hits give low values 0.746 | locus YGR052W, strain FMP48, hits give low values 0.804 | locus YGR092W, strain DBF2, hits give low values 0.658 | locus YHR079C, strain IRE1, hits give low values 0.748 | locus YHR082C, strain KSP1, hits give low values 0.731 | locus YHR205W, strain SCH9, hits give low values 0.694 | locus YIL147C, strain SLN1, hits give low values 0.968 | locus YJL095W, strain BCK1, hits give low values 0.815 | locus YJL128C, strain PBS2, hits give low values 0.884 | locus YJL157C, strain FAR1, hits give low values 0.79 | locus YJR016C, strain ILV3, hits give low values 0.954 | locus YJR066W, strain TOR1 (second series), hits give low values 0.829 | locus YJR066W, strain TOR1, hits give low values 0.66 | locus YKL048C, strain ELM1, hits give low values 0.87 | locus YKL067W, strain YNK1, hits give low values 0.851 | locus YKL101W, strain HSL1, hits give low values 0.798 | locus YKL193C, strain SDS22, hits give low values 0.948 | locus YKL203C, strain TOR2, hits give low values 0.745 | locus YLR403W, strain SFP1, hits give low values 0.681 | locus YML070W, strain DAK1, hits give low values 0.81 | locus YMR001C, strain CDC5, hits give low values 0.954 | locus YMR205C, strain PFK2 (second series), hits give low values 0.862 | locus YMR277W, strain FCP1, hits give low values 0.95 | locus YNL006W, strain LST8, hits give low values 0.966 | locus YNL161W, strain CBK1, hits give low values 0.964 | locus YNL183C, strain NPR1, hits give low values 0.872 | locus YNL207W, strain RIO2, hits give low values 0.958 | locus YNL222W, strain SSU72, hits give low values 0.961 | locus YOL078W, strain AVO1, hits give low values 0.961 | locus YOL136C, strain PFK27, hits give low values 0.764 | locus YOR061W, strain CKA2, hits give low values 0.784 | locus YOR119C, strain RIO1, hits give low values 0.732 | locus YOR231W, strain MKK1, hits give low values 0.855 | locus YOR329C, strain SCD5, hits give low values 0.974 | locus YPL031C, strain PHO85, hits give low values 0.742 | locus YPL153C, strain RAD53, hits give low values 0.78 | locus YPL204W, strain HRR25, hits give low values 0.737 | locus YPL209C, strain IPL1, hits give low values 0.965 | locus YPR025C, strain CCL1, hits give low values 0.963 | locus YPR106W, strain ISR1, hits give low values 0.942 | locus YPR111W, strain DBF20, hits give low values 0.938 | strain NNK1, hits give low values 0.951 | strain TSCII, hits give low values 0.967

CSC(=NC(=O)c1c(Cl)cccc1Cl)SC
inactive: [4] 0.992 | locus YMR263W, strain SAP30, hits give low values 0.931 | locus YNL128W, strain TEP1, hits give low values 0.928 | locus YPL055C, strain LGE1, hits give low values 0.919
active: [3] 0.886 | locus YBR229C, strain ROT2, hits give low values 0.856 | [1] 0.866 | locus YDL134C, strain PPH21, hits give low values 0.782 | locus YEL061C, strain CIN8, hits give low values 0.781 | locus YGR078C, strain PAC10, hits give low values 0.912 | [2] 0.194 | locus YHR087W, strain rtc3, hits give low values 0.896 | locus YJL187C, strain SWE1, hits give low values 0.82 | locus YJR043C, strain POL32, hits give low values 0.904 | [5] 0.776 | locus YLR039C, strain RIC1, hits give low values 0.284 | locus YLR058C, strain SHM2 (second series), hits give low values 0.924 | locus YLR085C, strain ARP6, hits give low values 0.332 | locus YLR262C, strain YPT6, hits give low values 0.275 | locus YML094W, strain GIM5, hits give low values 0.85 | locus YMR219W, strain ESC1, hits give low values 0.932 | locus YMR307W, strain GAS1, hits give low values 0.177 | locus YNL153C, strain GIM3, hits give low values 0.852 | locus YNL298W, strain CLA4 (second series), hits give low values 0.636 | locus YNL322C, strain KRE1, hits give low values 0.925 | locus YNR030W, strain Alg12, hits give low values 0.747 | locus YOL006C, strain TOP1, hits give low values 0.541 | [6] 0.663 | locus YPR135W, strain CTF4, hits give low values 0.313

NC(N)=NC(=O)Cc1c(Cl)cccc1Cl
inactive: [3] 1.01 | locus YAL040C, strain CLN3, hits give low values 0.979 | locus YCL061C, strain MRC1 (second series), hits give low values 1 | [4] 0.997 | locus YDR363W, strain ESC2, hits give low values 0.997 | locus YER002W, strain NOP16, hits give low values 1.04 | [5] 1 | locus YNL175C, strain NOP13, hits give low values 0.996 | locus YNL197C, strain WHI3, hits give low values 1.02 | locus YNL224C, strain SQS1, hits give low values 0.971 | locus YOR083W, strain WHI5 (second series), hits give low values 1.01 | [6] 1
